Experimental findings from PubChem BioAssay (Tox21) are described below.

Molecules are shown by their SMILES. Inconclusive results are not listed. The source made the active and inactive calls. Unless noted, the call rests on the fitted dose curve.

A short description of test [1]: Nuclear factor erythroid 2-related factor 2/antioxidant responsive element (Nrf2/ARE) small molecule agonists: qHTS cell viability counter screen in human keratinocytes (AID 1919968; active means well fitted curve in the direction sought with a large enough effect in the repeat runs; an effect the other way counts as inactive or inconclusive; further: nearly all actives have a fitted effect of over 55% in size; further: potency means the concentration at half of the fitted maximal effect). In outline: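 Stably transfected HaCaT (KeratinoSens), 1,500/well. Test agents in DMSO were applied for 23 h, 37 C/5% CO2. CellTiter-Fluor was incubated 1 h before the fluorescence read.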
For orientation: Quantitative high-throughput screening tests each substance at several concentrations.

Test [2] has as its target Gonadotropin-releasing hormone receptor (Homo sapiens) (UniProt P30968). Put plainly: Human gonadotropin-releasing hormone receptor (GnRHR) small molecule agonists, calcium flux assay in GnRHR-HEK293 cells (AID 1920063). Further: nearly all actives have a fitted effect of over 35% in size. In outline:
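Stable human GnRHR HEK293 line. 18 h plating, then calcium dye for 1 h at 37 C. Agonist-mode compound addition from DMSO stocks; fluorescence monitored 3 min.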
(In general: A change in cytosolic calcium serves as a functional read-out for many receptors and channels.)

The target of test [3] is KiSS-1 receptor (Homo sapiens) (UniProt Q969F8). Put plainly: Human kisspeptin (KISS1R) small molecule agonists, calcium flux assay in KISS1R-HEK293 cells (AID 1920064; active means well fitted curve in the direction sought with a large enough effect in the repeat runs; an effect the other way counts as inactive or inconclusive). The method in brief: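 After overnight (18 h) culture at 37 C/5% CO2, human KISS1R-HEK293 cells received calcium dye for 1 h, then test compound; emission at 540 nm (excitation 480 nm) was tracked for 3 min.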
KiSS-1 receptor (Homo sapiens), sequence (Q969F8 whole entry, looked up): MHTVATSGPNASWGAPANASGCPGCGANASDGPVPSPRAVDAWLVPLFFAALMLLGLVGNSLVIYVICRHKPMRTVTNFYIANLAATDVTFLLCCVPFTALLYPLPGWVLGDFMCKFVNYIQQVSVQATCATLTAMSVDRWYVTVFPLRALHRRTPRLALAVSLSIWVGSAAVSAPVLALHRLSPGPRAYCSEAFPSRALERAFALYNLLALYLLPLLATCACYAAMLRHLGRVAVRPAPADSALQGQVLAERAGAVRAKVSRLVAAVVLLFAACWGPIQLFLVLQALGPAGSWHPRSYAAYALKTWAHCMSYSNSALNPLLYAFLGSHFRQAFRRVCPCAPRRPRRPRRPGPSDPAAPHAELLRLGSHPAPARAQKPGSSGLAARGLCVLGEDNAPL

A short description of test [4]: G protein-coupled receptor (GPCR) small molecule agonists, calcium flux assay: HEK293 wild type cell line counter screen (AID 1920065). The method in brief:
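Following 18 h incubation at 37 C/5% CO2, plates got calcium dye for 1 h; compounds, ATP or DMSO were then pinned in and fluorescence followed kinetically (480/540 nm).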

Test [5] can be described thus: p53 small molecule agonists, cell-based qHTS assay with human liver microsomes (AID 1963577).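 Further: p53 response element beta-lactamase reporter cells with liver microsomes plus NADPH.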 The method in brief:
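Steps: plate p53RE-bla cells, incubate 5 h at 37 C; add compound in DMSO; add microsomes (0.5 mg/mL final) and NADPH (0.5 mg/mL final); incubate 16 h at 37 C; add LiveBLAzer, 2 h RT; read fluorescence.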

Test [6] in a line: p53 small molecule agonists, cell-based qHTS assay with rat liver microsomes (AID 1963578). In outline: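 Metabolic activation is supplied by rat liver microsomes with NADPH (each 0.5 mg/mL final). p53RE-bla cells incubate with compound 16 h at 37 C; reporter activity is measured by LiveBLAzer fluorescence.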
A short description of test [7]: p53 small molecule agonists, cell-based qHTS assay: qHTS cell viability counter screen (AID 1963581). Further: nearly all actives have a fitted effect of over 45% in size. In outline:
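qHTS counter screen: 16 h compound exposure at 37 C of p53RE-bla HCT-116 cells (4,000 per well, seeded 5 h prior), cell viability by ATP luminescence.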

Test [8] is described as follows: p53 small molecule agonists, cell-based qHTS assay (AID 1963582; active means well fitted activation curve with a large enough effect in the signal ratio in the repeat runs, not every such curve was filed as active; the % refers to the signal ratio). In outline:
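Measured: fluorescence from cleaved LiveBLAzer substrate. System: p53RE-bla cells, 16 h compound treatment at 37 C, 2 h substrate step at room temperature.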

Test [9] deals with 5-hydroxytryptamine receptor 2A (Homo sapiens) (UniProt P28223). Put plainly: 5-hydroxytryptamine receptor 2A (HTR2A) small molecule agonists, cell-based qHTS assay (AID 1963587). Further: nearly all actives have a fitted effect of over 30% in size. The method in brief:
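Kinetic calcium-flux fluorescence (2 min, 1 sec intervals) after compound addition in agonist mode. HTR2A-CHO cells were cultured 18 h, then dye-loaded 1 h at 37 C.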

Test [10] has as its target Muscarinic acetylcholine receptor M1 (Homo sapiens) (UniProt P11229). The test can be described thus: Cholinergic receptor muscarinic 1 (CHRM1) small molecule antagonists, cell-based qHTS assay (AID 1963588). Further: nearly all actives have a fitted effect of over 40% in size. In outline:
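Compounds were tested at 15 concentrations in three independent runs. Dye-loaded CHRM1-CHO cells were exposed 5 min at room temperature before stimulation by acetylcholine added at 50nM. Intracellular calcium was read kinetically on FDSS for 3 min.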

Test [11] has the same target. The test can be described thus: Cholinergic receptor muscarinic 1 (CHRM1) small molecule agonists, cell-based qHTS assay (AID 1963589). Further: nearly all actives have a fitted effect of over 35% in size. In outline:
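Kinetic fluorescence (1 s intervals) of calcium-sensitive dye in human M1 CHO cells after compound addition; cells pre-incubated 18 h at 37 C/5% CO2 and dye-loaded 1 h.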

A short description of test [12]: cAMP Responsive Elements (CRE) small molecule agonists, cell-based qHTS assay (AID 1963590). In outline:
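Test agents in DMSO were incubated 3 h at 37 C/5% CO2 with CRE-bla HEK 293T cells seeded 18 h earlier; LiveBLAzer B/G FRET substrate was added and read after 2 h at room temperature.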

A short description of test [13]: cAMP Responsive Elements (CRE) small molecule antagonists, cell-based qHTS assay (AID 1963591; active means well fitted inhibition curve with a large enough effect in the signal ratio in the repeat runs, not every such curve was filed as active; the % refers to the signal ratio). In outline: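 Reporter line CRE-bla HEK 293T in dialyzed-FBS DMEM; cells preincubated 18 h, treated 3 h with compound plus NKH477 (0.25 uM final); LiveBLAzer FRET, 2 h RT.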
The target in test [14] is Beta-2 adrenergic receptor (Homo sapiens) (UniProt P07550). The test can be described thus: Adrenergic beta2 receptor (ADRB2) small molecule antagonists, cell-based qHTS assay (AID 1963592). Further: series mostly up to about 92 µM; nearly all actives have a fitted effect of over 50% in size. In outline:
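Assay format: CHO-ADRB2 cells, 18-20hr seeding at 37C/5% CO2, then compound plus 1nM isoproterenol agonist mix for 0.5hr RT. Homogeneous time-resolved fluorescence cAMP detection after 1hr, expressed as 665/615 nm ratio.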

For test [15], the target named is D(2) dopamine receptor (Homo sapiens) (UniProt P14416). Put plainly: Dopamine D2 receptor (DRD2) small molecule agonists, cell-based qHTS assay (AID 1963594). Further: nearly all actives have a fitted effect of over 35% in size. The method in brief: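 cAMP accumulation in DRD2-HEK293 cells measured by HTRF after 1 h detection; compounds added 10 min before NKH477 (200nM […]) forskolin-analogue stimulation, 30 min at room temperature, with Ro20-1724 present at 0.1 mM final.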
D(2) dopamine receptor (Homo sapiens), sequence (P14416 whole entry, looked up): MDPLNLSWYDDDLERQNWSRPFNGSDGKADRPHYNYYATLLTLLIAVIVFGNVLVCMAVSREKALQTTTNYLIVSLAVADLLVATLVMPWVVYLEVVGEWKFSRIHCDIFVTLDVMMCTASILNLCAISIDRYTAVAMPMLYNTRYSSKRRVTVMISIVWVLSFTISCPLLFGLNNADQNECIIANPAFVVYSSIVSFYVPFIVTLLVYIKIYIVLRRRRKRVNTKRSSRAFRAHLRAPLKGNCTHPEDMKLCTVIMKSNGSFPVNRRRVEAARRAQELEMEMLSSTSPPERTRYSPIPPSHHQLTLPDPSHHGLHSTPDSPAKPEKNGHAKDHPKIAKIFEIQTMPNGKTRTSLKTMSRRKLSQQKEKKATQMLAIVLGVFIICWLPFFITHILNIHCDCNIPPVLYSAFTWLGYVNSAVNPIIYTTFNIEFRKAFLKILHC

The nature of test [16]: p53 small molecule agonists, cell-based qHTS assay with rat liver microsomes: qHTS cell viability counter screen (AID 1963580). Further: nearly all actives have a fitted effect of over 45% in size. In outline: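 Cytotoxicity counter screen: intracellular ATP read by CellTiter-Glo luminescence in the p53 reporter wells. HCT-116 p53RE-bla cells were treated for 16 h at 37 C alongside rat liver microsomes and NADPH, each 0.5 mg/mL final.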
Test [17] deals with 5-hydroxytryptamine receptor 2A (Homo sapiens) (UniProt P28223). Put plainly: 5-hydroxytryptamine receptor 2A (HTR2A) small molecule antagonists, cell-based qHTS assay (AID 1963586). Further: nearly all actives have a fitted effect of over 45% in size. In outline:
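CHO cells stably expressing human HTR2A were plated for 18 h at 37 C, then loaded with calcium dye for 1 h. Compounds were preincubated 5 min at room temperature before DOI (4 nM solution) was added. Kinetic fluorescence was read for 3 min.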

Test [18] concerns the target D(2) dopamine receptor (Homo sapiens) (UniProt P14416). Put plainly: Dopamine D2 receptor (DRD2) small molecule antagonists, cell-based qHTS assay (AID 1963595; active means well fitted inhibition curve with a large enough effect in the signal ratio in the repeat runs, with a control signal flat; the % refers to the signal ratio). The method in brief: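 Cells were plated and grown for 24 h at 37 °C. Ro20-1724 (0.1 mM final) went in first, then compound for 10 min. NKH477 (200 nM) with quinpirole (12 nM) followed for 30 min at RT, then HTRF detection reagents for 1 h.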

Test [19] addresses Beta-2 adrenergic receptor (Homo sapiens) (UniProt P07550). Put plainly: Adrenergic beta2 receptor (ADRB2) small molecule agonists, cell-based qHTS assay (AID 1963593).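 Further: CHO cells stably overexpressing human ADRB2.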 In outline:
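CHO cells stably over-expressing ADRB2 were plated overnight at 37C, then dosed with compounds plus a stimulation mix containing 100uM IBMX and 25uM Ro-20-1724 for 0.5hr at room temperature. cAMP was measured by HTRF competition, 1hr.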

Test [20] in a line: p53 small molecule agonists, cell-based qHTS assay with human liver microsomes: qHTS cell viability counter screen (AID 1963579). Further: nearly all actives have a fitted effect of over 45% in size. The method in brief: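 After the 460/530 nm beta-lactamase read, CellTiter-Glo was added to the same wells and luminescence measured after 30 min at room temperature, giving viability of p53RE-bla cells treated 16 h with compounds plus microsomes and NADPH.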

Gonadotropin-releasing hormone receptor (Homo sapiens), sequence (P30968 whole entry, looked up): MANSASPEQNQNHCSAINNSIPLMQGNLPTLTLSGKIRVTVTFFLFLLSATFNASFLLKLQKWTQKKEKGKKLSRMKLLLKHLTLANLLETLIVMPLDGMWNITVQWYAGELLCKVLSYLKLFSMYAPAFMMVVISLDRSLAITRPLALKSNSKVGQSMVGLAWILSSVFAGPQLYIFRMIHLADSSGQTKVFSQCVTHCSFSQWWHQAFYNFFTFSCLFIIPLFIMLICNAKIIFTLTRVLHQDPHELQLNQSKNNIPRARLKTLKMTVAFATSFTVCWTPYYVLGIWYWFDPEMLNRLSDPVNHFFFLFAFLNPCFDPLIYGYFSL
Beta-2 adrenergic receptor (Homo sapiens), sequence (P07550 whole entry, looked up): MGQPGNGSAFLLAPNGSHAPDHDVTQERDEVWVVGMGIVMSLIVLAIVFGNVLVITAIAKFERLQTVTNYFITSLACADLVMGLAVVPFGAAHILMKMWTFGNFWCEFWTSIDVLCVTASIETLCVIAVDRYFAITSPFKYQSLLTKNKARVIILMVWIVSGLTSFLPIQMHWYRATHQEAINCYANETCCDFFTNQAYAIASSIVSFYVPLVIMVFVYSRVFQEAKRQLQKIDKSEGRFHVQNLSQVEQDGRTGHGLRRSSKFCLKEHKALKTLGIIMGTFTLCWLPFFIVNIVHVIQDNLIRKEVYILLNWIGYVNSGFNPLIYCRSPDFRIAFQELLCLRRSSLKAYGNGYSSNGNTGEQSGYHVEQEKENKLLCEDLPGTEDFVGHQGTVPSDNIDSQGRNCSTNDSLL
5-hydroxytryptamine receptor 2A (Homo sapiens), sequence (P28223 whole entry, looked up): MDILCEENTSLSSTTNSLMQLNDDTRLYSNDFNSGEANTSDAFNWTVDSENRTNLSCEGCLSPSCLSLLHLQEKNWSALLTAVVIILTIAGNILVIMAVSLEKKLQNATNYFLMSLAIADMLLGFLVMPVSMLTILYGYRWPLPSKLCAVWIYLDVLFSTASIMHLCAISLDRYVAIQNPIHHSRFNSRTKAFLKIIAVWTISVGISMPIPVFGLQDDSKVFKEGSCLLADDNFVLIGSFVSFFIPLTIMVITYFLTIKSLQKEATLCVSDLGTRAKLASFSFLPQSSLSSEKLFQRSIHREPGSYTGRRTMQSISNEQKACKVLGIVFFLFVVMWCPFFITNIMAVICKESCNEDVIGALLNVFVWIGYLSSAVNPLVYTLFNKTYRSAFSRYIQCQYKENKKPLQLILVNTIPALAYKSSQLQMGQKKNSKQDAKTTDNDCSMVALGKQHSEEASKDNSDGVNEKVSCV
Muscarinic acetylcholine receptor M1 (Homo sapiens), sequence (P11229 whole entry, looked up): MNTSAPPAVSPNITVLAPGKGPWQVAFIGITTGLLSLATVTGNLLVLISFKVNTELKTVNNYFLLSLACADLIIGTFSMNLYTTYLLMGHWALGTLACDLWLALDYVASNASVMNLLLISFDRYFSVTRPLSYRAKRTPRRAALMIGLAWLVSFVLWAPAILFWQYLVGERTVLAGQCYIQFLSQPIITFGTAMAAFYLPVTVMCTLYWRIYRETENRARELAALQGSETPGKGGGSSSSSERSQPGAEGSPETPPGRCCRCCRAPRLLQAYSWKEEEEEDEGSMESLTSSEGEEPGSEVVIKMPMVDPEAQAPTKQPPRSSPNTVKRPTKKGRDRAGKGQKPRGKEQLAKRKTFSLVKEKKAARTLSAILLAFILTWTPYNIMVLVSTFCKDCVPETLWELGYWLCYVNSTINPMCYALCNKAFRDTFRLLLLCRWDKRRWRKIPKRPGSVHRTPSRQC

Consider `O=C(/C=C/c1ccccc1)OCCc1ccccc1`, for which the Potency entry in [1], in test [2], in [3], in test [4], in [5] and in [6] was “inactive” each time. In addition, the Potency result in [7], in [8], in test [9], in [10], in test [11] and in test [12] was “inactive” throughout. Also, the Potency result in [13], in [14] and in [15] was “inactive” each time.
Consider `CCCC(=O)OCC`, for which the Potency entry in test [1], in test [2], in [3], in test [4], in test [5] and in test [6] was “inactive” in each case. Moreover, the Potency entry in [16], in test [7], in test [8], in test [17], in test [9] and in test [10] was “inactive” throughout. The Potency result in [11], in [12], in test [13], in test [14], in [15] and in [18] was “inactive” each time.
As to `Cc1ccc([N+](=O)[O-])c(N)c1`, the Potency result in test [1], in test [2], in test [3], in test [4], in test [5] and in test [6] was “inactive” each time. Also, the Potency entry in test [16], in test [7], in test [8], in test [17], in test [9] and in test [10] was “inactive” in each case. Besides, the Potency result in test [11], in [12], in test [13], in test [14], in test [19] and in [15] was “inactive” throughout. Besides, in [18], the Potency result was “inactive”.
For `CC(C)c1cccc(C(C)C)c1NC(=O)NS(=O)(=O)c1cc(C(C)(C)O)co1`, the Potency entry in [1], in [2], in [3], in test [4], in test [5] and in [6] was “inactive” each time. Besides, the Potency entry in test [16], in test [7], in test [8], in [17], in test [9] and in [10] was “inactive” throughout. The Potency entry in test [11], in [12], in test [13], in test [14], in test [19] and in test [15] was “inactive” each time. In [18], the Potency entry is “inactive”.
In the case of `COc1ccc(C2CNC(=O)C2)cc1OC1CCCC1` (stereo not given), the Potency entry in [1], in [2], in test [3], in [4], in test [5] and in [6] was “inactive” each time. Also, the Potency result in [16], in test [7], in test [8], in [17], in test [9] and in test [10] was “inactive” throughout. In addition, the Potency result in test [11], in [12], in test [13], in test [14], in [19] and in test [15] was “inactive” throughout. The Potency entry in test [18] was “inactive”.
Take `Cc1ccc(C(C)(C)C)c(O)c1`: the Potency entry in [1], in [2], in [3], in [4], in test [5] and in test [6] was “inactive” in each case. Besides, the Potency result in test [16], in [7], in [8], in test [17], in test [11] and in test [14] was “inactive” throughout. In addition, the Potency entry in [15] and in test [18] was “inactive” each time.
As for `c1cc(C(c2ccc(OCC3CO3)cc2)c2ccc(OCC3CO3)cc2)ccc1OCC1CO1` (stereo not given), in test [1], the Potency is 27.3 µM (active). Also, the Potency result in test [2], in test [3], in test [4], in [5], in test [6] and in [20] was “inactive” throughout. In addition, the Potency result in test [7], in [17], in test [10], in [11], in test [15] and in test [18] was “inactive” in each case.
`CC(CC=O)c1ccccc1` (stereo not given): the Potency result in [1], in [2], in test [3], in test [4], in test [5] and in [6] was “inactive” in each case. For the same compound, the Potency result in test [16], in [7], in test [8], in test [17], in [10] and in [11] was “inactive” throughout. The Potency result in test [12], in test [13], in [14], in [19], in test [15] and in test [18] was “inactive” each time.
